Measurements reported in PubChem BioAssay (EPA / NIEHS).
Records with an inconclusive call do not appear. Active and inactive are the calls of the source. How the source made its calls, unless noted: active means hit-call score of the fitted dose curve at least 0.9, where 1 is the maximum; inactive means score below 0.9.

Key:
[1] = IUF_NPC1b_proliferation_BrdU_72hr: Leibniz Research Institute for Environmental Medicine (IUF) 72-hour Neural Progenitor Cell Bromodeoxyuridine (BrdU) Proliferation Assay (NPC1b) (AID 2284207)
Method in brief: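 Human fetal cortex-derived (GW 16-19) neural progenitor spheres, 0.25-0.35 mm, one per well in EGF/FGF proliferation medium, exposed to compound for 72 h at 37C, pH 7.2-7.6. BrdU incorporation over the final 16 h read by luminescence ELISA, relative to DMSO.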

[2] = IUF_NPC1a_proliferation_area_72hr: Leibniz Research Institute for Environmental Medicine (IUF) 72-hour Neural Progenitor Cell Proliferation Area Assay (NPC1a) (AID 2284208)
Method in brief: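 Spheres of 0.3 mm are plated singly in growth-factor medium and exposed from day 0. After three days at 37C and 5% CO2, sphere area is measured by phase contrast imaging, with activity referenced to DMSO.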

[3] = IUF_NPC1_viability_72hr: Viability Assessment at 72 hours in the Leibniz Research Institute for Environmental Medicine (IUF) Neural Progenitor Cell Proliferation Assay (NPC1) (AID 2284209)
Method in brief: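 Three-day continuous exposure of human neural progenitor spheres under EGF/FGF-driven proliferation; cell viability scored by alamar blue signal versus DMSO.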

[4] = IUF_NPC2c_oligodendrocyte_migration_120hr: Leibniz Research Institute for Environmental Medicine (IUF) 120-hour Neural Progenitor Cell Migration Assay for Oligodendrocyte Migration (NPC2c) (AID 2284297)
Method in brief: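 Read-out is the mean distance of O4-positive oligodendrocytes from the sphere core edge at 120 h, normalized to radial glia migration and fitted in the gain direction against DMSO. Spheres of primary human neural progenitors differentiated on laminin under continuous compound exposure.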

[5] = IUF_NPC2a_radial_glia_migration_72hr: Leibniz Research Institute for Environmental Medicine (IUF) 72-hour Neural Progenitor Cell Migration Assay for Radial Glia Migration (NPC2a) (AID 2284299)
Method in brief: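 Spheres of human primary neural progenitors migrate on poly-D-lysine/laminin under compound exposure at 37C, 5% CO2. The 72 h radial glia migration distance comes from brightfield images, measured manually.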

[6] = IUF_NPC2b_neuronal_migration_120hr: Leibniz Research Institute for Environmental Medicine (IUF) 120-hour Neural Progenitor Cell Migration Assay for Neuron Migration (NPC2b) (AID 2284300)
Method in brief: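 Read-out is mean distance from sphere edge to each TUBB3-positive neuron at 120 h, expressed relative to radial glia migration distance and to DMSO baseline. Single 0.3 mm human NPC spheres differentiated on laminin under continuous compound exposure.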

[7] = IUF_NPC3_neuronal_differentiation_120hr: Leibniz Research Institute for Environmental Medicine (IUF) 120-hour Neuronal Differentiation Assay (NPC3) (AID 2284301)
Method in brief: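 Value is percent TUBB3-positive neurons among Hoechst-stained nuclei in the migration area, scored by trained CNN after 120 h differentiation. Primary hNPC spheres on poly-D-lysine/laminin, N2 medium, continuous dosing from day 0, half-refeed day 3; DMSO reference.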

[8] = IUF_NPC4_neurite_area_120hr: Leibniz Research Institute for Environmental Medicine (IUF) 120-hour Neuronal Morphology Assay for Neurite Area (NPC4) (AID 2284305; active means hit-call score of the fitted dose curve at least 0.9, where 1 is the maximum)
Method in brief: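 Neurite area (pixels, nuclei excluded) of TUBB3-positive neurons from hNPC spheres differentiating 5 days under continuous exposure at 37 C, 5% CO2. High-content imaging; loss of signal versus DMSO control across 7 concentrations.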

[9] = IUF_NPC2-5_cytotoxicity_72hr: Cytotoxicity Assessment at 72 hours in the Leibniz Research Institute for Environmental Medicine (IUF) Neural Progenitor Cell Migration and Differentiation Assay for Cytotoxicity (NPC2-5) (AID 2284306; active means hit-call score of the fitted dose curve at least 0.9, where 1 is the maximum;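 further: LDH release into supernatant measured by resorufin fluorescence marking membrane damage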)
Method in brief: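 Membrane-integrity cytotoxicity at 72 h, read as LDH-driven resorufin fluorescence in supernatant. hNPC spheres from fetal cortex differentiate on coated plates in N2 medium, 37C, 5% CO2; seven serial compound concentrations plus solvent control (DMSO ≤0.1%).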

[10] = IUF_NPC2-5_cytotoxicity_120hr: Cytotoxicity Assessment at 120 hours in the Leibniz Research Institute for Environmental Medicine (IUF) Neural Progenitor Cell Migration and Differentiation Assay (NPC2-5) (AID 2284307; active means hit-call score of the fitted dose curve at least 0.9, where 1 is the maximum)
Method in brief: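 Sphere plating starts differentiation and exposure together at day 0. Compound solution is half-replaced on day 3. At 120 h, medium supernatant is taken for an LDH membrane-integrity read based on resazurin reduction to resorufin fluorescence.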

[11] = IUF_NPC2-5_cell_number_120hr: Cell Number Assessment at 120 hours in the Leibniz Research Institute for Environmental Medicine (IUF) Neural Progenitor Cell Migration and Differentiation Assay (NPC2-5) (AID 2284308);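 further: count of Hoechst-stained nuclei in migration zone around plated human neural progenitor spheres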
Method in brief: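 hNPC spheres, one per well, PDL/laminin, N2 medium, 37C, 5% CO2. Dosing day 0 → half-medium change with fresh compound day 3 → fix 120 h. Readout: Hoechst+ nuclei count, migration area; 7 concentrations plus solvent control.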

[12] = IUF_NPC2-5_viability_120hr: Viability Assessment at 120 hours in the Leibniz Research Institute for Environmental Medicine (IUF) Neural Progenitor Cell Migration and Differentiation Assay (NPC2-5) (AID 2284312)
Method in brief: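 Alamar blue resorufin fluorescence read after 5 days of differentiation, with compound present from day 0 and replenished at day 3. Primary hNPC spheres on laminin-coated plates, 37C; seven concentrations plus solvent control, fitted against DMSO.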

[13] = IUF_NPC1_cytotoxicity_72hr: Cytotoxicity Assessment at 72 hours in the Leibniz Research Institute for Environmental Medicine (IUF) Neural Progenitor Cell Proliferation Assay (NPC1) (AID 2284332; active means hit-call score of the fitted dose curve at least 0.9, where 1 is the maximum;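 further: rising LDH signal means more cytotoxicity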)
Method in brief: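 Readout is fluorescence from LDH-dependent resazurin conversion, sampled from culture medium after compound contact lasting 72 h. Each well holds one 0.25-0.35 mm human progenitor sphere kept at 37C, 5% CO2 with EGF and FGF.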

[14] = tested on: Brachyury (BRA) Protein Expression, Deisenroth Lab, TBXT (gene 6862); assay: CCTE_Deisenroth_DEVTOX-GLR_legacy_Bra: (Legacy) CCTE's DevTox GLR-Endo Assay Evaluation of Brachyury (BRA) Protein Expression, Deisenroth Lab (AID 2284329)
Method in brief: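 Percent Bra-positive cells, scored by high-content imaging against a threshold of 5x BMAD over the undifferentiated control median, with the 0.2% DMSO median subtracted. RUES2-GLR cultures were dosed twice at 24 h intervals across a 48 h differentiation, at 1 nM–200 uM in ten steps, with n=4 replicates.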

[15] = CCTE_Deisenroth_DEVTOX-GLR_legacy_CellCount: (Legacy) Viability Assessment in CCTE's DevTox GLR-Endo Assay, Deisenroth Lab (AID 2284331); details: actives raise or lower the signal
Method in brief: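 Seed RUES2-GLR 24 h; differentiate 48 h, dosing at 0 and 24 h; fix, stain nuclei; image 5 fields/well; count nuclei. Conc. 1 nM - 200 uM, single technical replicate, n=4 experiments; bidirectional fit vs 0.2% DMSO.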

[16] = tested on: SRY-box transcription factor 17 (SOX17) Protein Expression, Deisenroth Lab, SOX17 (gene 64321); assay: CCTE_Deisenroth_DEVTOX-GLR_legacy_Sox17: (Legacy) CCTE's DevTox GLR-Endo Assay Evaluation of SRY-box transcription factor 17 (SOX17) Protein Expression, Deisenroth Lab (AID 2284341); details: actives raise or lower the signal
Method in brief: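 Using the RUES2-GLR line, compounds are tested as 10-point series during 48-h defined-media differentiation. Sox17 reporter fluorescence per cell determines positivity; endpoint is percentage positive, analysed bidirectionally versus DMSO baseline.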

[17] = tested on: SRY-box transcription factor 2 (SOX2) Protein Expression, Deisenroth Lab, SOX2 (gene 6657); assay: CCTE_Deisenroth_DEVTOX-GLR_legacy_Sox2: (Legacy) CCTE's DevTox GLR-Endo Assay Evaluation of SRY-box transcription factor 2 (SOX2) Protein Expression, Deisenroth Lab (AID 2284346)
Method in brief: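 Percent Sox2-positive cells was scored by high-content imaging of 5 fields per well. Positivity cutoff was 5x BMAD over the directed endoderm control, and the DMSO median was subtracted. Cells were RUES2-GLR, dosed twice at 24-h intervals over 48 h of differentiation (1 nM-200 uM).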

[18] = tested on: SRY-box transcription factor 2 (SOX2) Protein Expression, Deisenroth Lab, SOX2 (gene 6657); assay: CCTE_Deisenroth_DEVTOX-GLR_Endo_SOX2: CCTE's DevTox GLR-Endo Assay Evaluation of SRY-box transcription factor 2 (SOX2) Protein Expression, Deisenroth Lab (AID 2284412; active means hit-call score of the fitted dose curve at least 0.9, where 1 is the maximum)
Method in brief: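 Endpoint is percent SOX2-positive cells (SOX2+ count/total cells) minus 0.2% DMSO control, from high-content imaging of fixed, nuclear-stained RUES2-GLR cells. Dosing twice at 24 h intervals over 48 h differentiation, 1 nM–200 uM in 10 points.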

[19] = tested on: SRY-box transcription factor 17 (SOX17) Protein Expression, Deisenroth Lab, SOX17 (gene 64321); assay: CCTE_Deisenroth_DEVTOX-GLR_Endo_SOX17: CCTE's DevTox GLR-Endo Assay Evaluation of SRY-box transcription factor 17 (SOX17) Protein Expression, Deisenroth Lab (AID 2284413)
Method in brief: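 RUES2-GLR human pluripotent cells were seeded 24 h, then differentiated toward endoderm for 48 h with two chemical exposures 24 h apart (10-point series, 1 nM - 200 uM). Nuclei-stained fixed cells were imaged; endpoint is percent change in SOX17+ cells versus 0.2% DMSO.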

[20] = tested on: Brachyury (BRA) Protein Expression, TBXT (gene 6862); assay: CCTE_Deisenroth_DEVTOX-GLR_Endo_BRA: CCTE's DevTox GLR-Endo Assay Evaluation of Brachyury (BRA) Protein Expression, Deisenroth Lab (AID 2284417)
Method in brief: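 Percent BRA+ (mesoderm) RUES2-GLR cells after 48 h differentiation with two exposures, 1 nM - 200 uM; 0.2% DMSO control subtracted.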

[21] = CCTE_Deisenroth_DEVTOX-GLR_Endo_CellCount: Viability Assessment in CCTE's DevTox GLR-Endo Assay, Deisenroth Lab (AID 2284420)
Method in brief: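 Human pluripotent RUES2-GLR line; 24 h pre-seed; 48 h endoderm-directed differentiation; 2 doses, q24h; 10 conc., 1 nM - 200 uM; fix + nuclear dye; 5 fields/well imaged; readout = nuclei count, % change vs 0.2% DMSO; n=4.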

[22] = tested on: SRY-box transcription factor 2 (SOX2) Protein Expression, Deisenroth Lab, SOX2 (gene 6657); assay: CCTE_Deisenroth_DEVTOX-GLR_Pluri_SOX2: CCTE's DevTox GLR-Pluri Assay Evaluation of SRY-box transcription factor 2 (SOX2) Protein Expression, Deisenroth Lab (AID 2284428)
Method in brief: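 Steps: seed RUES2-GLR cells for 24 h; start 48 h differentiation in defined media; dose test chemicals at 0 and 24 h (1 nM–200 uM); fix, stain nuclei, image; compute SOX2+ percentage against 0.2% DMSO wells.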

[23] = tested on: Brachyury (BRA) Protein Expression, Deisenroth Lab, TBXT (gene 6862); assay: CCTE_Deisenroth_DEVTOX-GLR_Pluri_BRA: CCTE's DevTox GLR-Pluri Assay Evaluation of Brachyury (BRA) Protein Expression, Deisenroth Lab (AID 2284429; active means hit-call score of the fitted dose curve at least 0.9, where 1 is the maximum)
Method in brief: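 Percent BRA+ cells (BRA+ count over total cells) by high-content imaging of fixed RUES2-GLR cultures, corrected by 0.2% DMSO control. Cells received two doses over 48-hour differentiation, 1 nM–200 uM, n=4 experiments.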

[24] = CCTE_Deisenroth_DEVTOX-GLR_Pluri_CellCount: Viability Assessment in CCTE's DevTox GLR-Pluri Assay Evaluation of Total Cell Counts, Deisenroth Lab (AID 2284430)
Method in brief: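 Cytotoxicity readout: fluorescent nuclei counts by high-content imaging, expressed as percent change relative to 0.2% DMSO. Human RUES2-GLR pluripotent line differentiated 48 h, dosed twice at 24-h intervals across 1 nM - 200 uM (10 points).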

[25] = target: Estrogen receptor (Homo sapiens) (UniProt P03372); assay: CCTE_Deisenroth_AIME_96WELL_LUC_Active: CCTE's 96-well Estrogen Receptor Transactivation Assay with AIME metabolic competence (ERTA luciferase; metabolism positive), Deisenroth Lab (AID 2284023; active means hit-call score of the fitted dose curve at least 0.9, where 1 is the maximum)
Method in brief: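 Metabolism-positive mode: induced rat hepatic S9 in alginate microspheres conditions test solutions (0.002 - 200 uM, 10 points) for 2 hours. VM7Luc4E2 ER luciferase reporter cells then exposed 24 h; positive-direction fit against 17beta-estradiol, n=4 typical.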

[26] = target: Estrogen receptor (Homo sapiens) (UniProt P03372); assay: CCTE_Deisenroth_AIME_96WELL_LUC_Inactive: CCTE's 96-well Estrogen Receptor Transactivation Assay without AIME metabolic competence (ERTA luciferase; metabolism negative), Deisenroth Lab (AID 2284025; active means hit-call score of the fitted dose curve at least 0.9, where 1 is the maximum)
Method in brief: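 Metabolism-negative arm: chemicals (0.002–200 uM, 10 points) incubated 2 h with alginate-water microspheres, then medium moved onto VM7Luc4E2 cells for 24 h luciferase read-out. Positive direction vs 17beta-estradiol; n≥4 experiments.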

[27] = CCTE_Deisenroth_AIME_96WELL_CTox_Active: Cytotoxicity Assessment (CTOX) in CCTE's 96-well Estrogen Receptor Transactivation Assay with AIME metabolic competence (metabolism positive), Deisenroth Lab (AID 2284028; active means hit-call score of the fitted dose curve at least 0.9, where 1 is the maximum)
Method in brief: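 Cytotoxicity in VM7Luc4E2 breast cells after 24 h exposure to medium from a 2 h metabolic pre-incubation with induced rat hepatic S9 in alginate microspheres; fluorescent live-cell protease readout, 10-point series 0.002–200 uM, n=4.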

[28] = CCTE_Deisenroth_AIME_96WELL_CTox_Inactive: Cytotoxicity Assessment (CTOX) in CCTE's 96-well Estrogen Receptor Transactivation Assay without AIME metabolic competence (metabolism negative), Deisenroth Lab (AID 2284029; active means hit-call score of the fitted dose curve at least 0.9, where 1 is the maximum)
Method in brief: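 Cytotoxicity in VM7Luc4E2 breast cells was scored as loss of fluorescent signal from a live-cell protease substrate 24 h after exposure, using bidirectional curve fitting. Test media came from a 2 h metabolism-negative pre-incubation (alginate-water, no hepatic S9) of compounds at 0.002-200 uM, with at least four replicates.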

Estrogen receptor (Homo sapiens), sequence (P03372 whole entry, looked up): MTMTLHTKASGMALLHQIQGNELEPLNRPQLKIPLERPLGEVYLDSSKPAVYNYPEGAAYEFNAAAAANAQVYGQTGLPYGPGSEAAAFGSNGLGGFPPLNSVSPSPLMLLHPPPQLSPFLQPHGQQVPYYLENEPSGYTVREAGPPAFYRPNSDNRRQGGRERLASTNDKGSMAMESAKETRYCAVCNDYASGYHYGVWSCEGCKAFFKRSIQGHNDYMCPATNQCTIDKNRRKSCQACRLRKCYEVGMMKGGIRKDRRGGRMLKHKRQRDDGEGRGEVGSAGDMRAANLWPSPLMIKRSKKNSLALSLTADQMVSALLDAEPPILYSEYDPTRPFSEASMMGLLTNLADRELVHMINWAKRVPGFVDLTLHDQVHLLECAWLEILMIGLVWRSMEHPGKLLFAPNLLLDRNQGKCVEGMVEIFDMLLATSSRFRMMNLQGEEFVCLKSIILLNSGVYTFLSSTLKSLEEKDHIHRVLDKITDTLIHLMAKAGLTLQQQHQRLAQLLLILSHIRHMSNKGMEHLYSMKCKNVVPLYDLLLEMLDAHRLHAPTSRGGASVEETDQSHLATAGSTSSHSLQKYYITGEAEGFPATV

CCCCOCCOP(=O)(O)OCCOCCCC
outcome [1]: inactive | outcome [2]: inactive | AC50 [3]: 2.46 µM (active) | outcome [4]: inactive | outcome [5]: inactive | outcome [6]: inactive | outcome [7]: inactive | outcome [8]: inactive | outcome [9]: inactive | outcome [10]: inactive | outcome [11]: inactive | outcome [12]: inactive | outcome [13]: inactive

Oc1cc(O)c2c(c1)O[C@H](c1ccc(O)c(O)c1)[C@@H](O)C2
outcome [14]: inactive | AC50 [15]: 167 µM (active) | AC50 [16]: 144 µM (active) | outcome [17]: inactive | outcome [18]: inactive | AC50 [19]: 146 µM (active) | AC50 [20]: 0.000133 µM (active) | AC50 [21]: 167 µM (active) | AC50 [22]: 5.13 µM (active) | AC50 [23]: 157 µM (active) | outcome [24]: inactive

c1ccc([C@H]2O[C@H]2c2ccccc2)cc1
AC50 [25]: 66.7 µM (active) | AC50 [26]: 72.1 µM (active) | outcome [27]: inactive | outcome [28]: inactive
